Measured values: the supplement of paper PMC8728848
This is one part of a sample in which the strongest signals are shown more often than they occur.

Tests used:
Test in all cases: glycan array binding signal (z-score within array); higher = stronger binding
Settings in all cases: glycan notation: IUPAC condensed, linker removed
[1] = system: Neu5Ac(a2-8)Neu5Ac(a2-3)Gal(b1-4)Glc
Summary of the method: (§1)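 Arrays were curated from the Consortium for Functional Glycomics database, 3228 in total, and kept only where the protein sequence was available. Binding is expressed as a within-array Z-score. This score was averaged across arrays of the same protein sequence at different concentrations or buffers and across linkers, and negative values can be read as non-binding.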

[2] = system: Neu5Ac(a2-8)Neu5Ac(a2-8)Neu5Ac(a2-3)[GalNAc(b1-4)]Gal(b1-4)Glc
Summary of the method: as §1

[3] = system: Neu5Gc(a2-3)Gal(b1-3)[Fuc(a1-4)]GlcNAc
Summary of the method: as §1

[4] = system: Neu5Ac(a2-8)Neu5Ac(a2-3)[Gal(b1-3)GalNAc(b1-4)]Gal(b1-4)Glc
Summary of the method: as §1

[5] = system: Neu5Gc(a2-3)Gal(b1-3)GlcNAc
Summary of the method: as §1

[6] = system: Neu5Ac(a2-8)Neu5Ac(a2-8)Neu5Ac(a2-8)Neu5Ac(a2-8)Neu5Ac(a2-8)Neu5Ac(a2-8)Neu5Ac(a2-8)Neu5Ac
Summary of the method: as §1

[7] = system: Neu5Ac9Ac(a2-6)Gal(b1-4)GlcNAc
Summary of the method: as §1

[8] = system: Neu5Gc(a2-3)Gal(b1-4)GlcNAc
Summary of the method: as §1

Actinohivin (Actinomycete K97)
glycan array binding signal (z-score) [1]: -0.163 | glycan array binding signal (z-score) [2]: -0.14 | glycan array binding signal (z-score) [3]: -0.168

AgI/II Vhelical-GFP (Streptococcus mutans)
glycan array binding signal (z-score) [4]: 0.136 | glycan array binding signal (z-score) [5]: 0.551

SiiE (Salmonella typhimurium), A0A0H3NVH0
glycan array binding signal (z-score) [2]: -0.437

MIC3-MAR1b (Eimeria tenella), B6VCV4
glycan array binding signal (z-score) [6]: -0.531

MIC3-MAR5 (Eimeria tenella), B6VCV4
glycan array binding signal (z-score) [6]: -0.75

GspB (Streptococcus gordonii), Q939N5
glycan array binding signal (z-score) [7]: 2.97

LcI (Legionella pneumophila)
glycan array binding signal (z-score) [7]: 0.198

SpGH101 (Streptococcus pneumoniae), Q8DR60
glycan array binding signal (z-score) [8]: -0.177

AgI/IIC123-GFP (Streptococcus mutans)
glycan array binding signal (z-score) [8]: -0.472
